According to the supplement of paper PMC9262897, “Low-cost anti-mycobacterial drug discovery using engineered E. coli” (Nature Communications, 2022):
Counter-ions that a name gives are not always drawn. ± gives the standard deviation of the averaged measurements.

Test system: E. coli TESEC Mtb DapB
Assay: growth (OD600 after 10 h); higher = more growth (less inhibition)
Conditions: arabinose induction (level): Low; compound 0.1 mM; raw OD600 reference: median of DMSO wells 0.227, cell-free background 0.041
Experimental: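 TESEC E. coli strains in which the native enzyme is deleted and replaced by arabinose-inducible Mtb Asd, DapB, CysH or TrpD, each grown in its selective medium. Strains were screened against the Prestwick library at 0.1 mM and 1% DMSO in 384-well format at low and high arabinose induction. Growth is read as OD600 after 10 h in triplicate.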

SMILES | growth
O=C1OC(CN2CCOCC2)CN1/N=C/c1ccc([N+](=O)[O-])o1 (configuration not stated) [Furaltadone hydrochloride] | 0.0529 ± 0.00068
CN(C)CCCN1c2ccccc2CCc2ccccc21 [Imipramine hydrochloride] | 0.243 ± 0.071
CCOC(=O)O[C@]1(C(=O)OCCl)CC[C@H]2[C@@H]3CCC4=CC(=O)C=C[C@]4(C)[C@H]3[C@@H](O)C[C@@]21C [Loteprednol etabonate] | 0.233 ± 0.028
CCCNC(C)C(=O)Nc1ccccc1C (configuration not stated) [Prilocaine hydrochloride] | 0.209 ± 0.023
NS(=O)(=O)c1cc2c(cc1Cl)NCNS2(=O)=O [Hydrochlorothiazide] | 0.244 ± 0.027
Cc1cc2c(s1)Nc1ccccc1N=C2N1CCN(C)CC1 [Olanzapine] | 0.249 ± 0.026
Nc1ccc(C(=O)O)c(O)c1 [4-aminosalicylic acid] | 0.263 ± 0.017
CC(=O)Oc1ccc(C(c2ccc(OC(C)=O)cc2)c2ccccn2)cc1 [Bisacodyl] | 0.2324 ± 0.0015
CN(Cc1cnc2nc(N)nc(N)c2n1)c1ccc(C(=O)N[C@@H](CCC(=O)O)C(=O)O)cc1 (racemic) [Amethopterin (R,S)] | 0.204 ± 0.022
CC(C(=O)O)c1ccc(C(=O)c2ccccc2)s1 (configuration not stated) [Tiaprofenic acid] | 0.178 ± 0.015
Nc1c2ccccc2nc2ccccc12 [Aminacrine] | 0.0506 ± 0.005
CCCC(CCC)C(=O)O [Valproic acid] | 0.246 ± 0.0077
Cc1[nH]cnc1CN1CCc2c(c3ccccc3n2C)C1=O [Alosetron hydrochloride] | 0.262 ± 0.041
CN(C)c1nc(N(C)C)nc(N(C)C)n1 [Altretamine] | 0.267 ± 0.019
Cc1nnc(NS(=O)(=O)c2ccc(N)cc2)s1 [Sulfamethizole] | 0.183 ± 0.0058
CCC1=C(C)CN(C(=O)NCCc2ccc(S(=O)(=O)NC(=O)N[C@H]3CC[C@H](C)CC3)cc2)C1=O [Glimepiride] | 0.221 ± 0.018
CC1CC(OC(=O)c2ccccc2O)CC(C)(C)C1 (configuration not stated) [Homosalate] | 0.205 ± 0.027
CCCN(CCC)C(=O)C(CCC(=O)O)NC(=O)c1ccccc1 (configuration not stated) [Proglumide] | 0.246 ± 0.019
NCCc1ccc(O)c(O)c1 [Dopamine hydrochloride] | 0.202 ± 0.032

SMILES | growth
OCCN1CCN(CCCN2c3ccccc3Sc3ccc(Cl)cc32)CC1 [Perphenazine] | 0.0954 ± 0.078
CCN(CC)CCOC(=O)C1(C2CCCCC2)CCCCC1 [Dicyclomine hydrochloride] | 0.183 ± 0.041
Cc1cc(-c2ccccc2)nnc1NCCN1CCOCC1 [Minaprine dihydrochloride] | 0.225 ± 0.045
CCC1(C)CC(=O)NC1=O (configuration not stated) [Ethosuximide] | 0.245 ± 0.052
COc1nc(C)nc(Cl)c1NC1=NCCN1 [Moxonidine] | 0.254 ± 0.017
COC(=O)Nc1nc2cc(C(=O)c3cccs3)ccc2[nH]1 [Nocodazole] | 0.215 ± 0.044
CCN(CC)C(=O)/C(C#N)=C/c1cc(O)c(O)c([N+](=O)[O-])c1 [Entacapone] | 0.172 ± 0.0056
CCN(CC)CCOC(=O)C(c1ccccc1)C1CCCCC1 (configuration not stated) [Drofenine hydrochloride] | 0.179 ± 0.014
Cc1c(Cl)cccc1Nc1ncccc1C(=O)O [Clonixin Lysinate] | 0.207 ± 0.035
Cn1cnc2c1c(=O)[nH]c(=O)n2C [Theobromine] | 0.249 ± 0.036
COc1cc(N)c(Cl)cc1C(=O)NC1CCN(Cc2ccccc2)CC1 [Clebopride maleate] | 0.223 ± 0.031
CCN1CCN(c2cc3c(cc2F)c(=O)c(C(=O)O)cn3C2CC2)CC1 [Enrofloxacin] | 0.0487 ± 0.0006
Nc1ccn([C@H]2CC[C@@H](CO)O2)c(=O)n1 [Zalcitabine] | 0.24 ± 0.04
COCCOC(=O)C1=C(C)NC(C)=C(C(=O)OC(C)C)C1c1cccc([N+](=O)[O-])c1 (configuration not stated) [Nimodipine] | 0.197 ± 0.037
C[C@H]1O[C@@H](O[C@H]2[C@@H](O)C[C@H](O[C@H]3[C@@H](O)C[C@H](O[C@H]4CC[C@@]5(C)[C@H](CC[C@@H]6[C@@H]5C[C@@H](O)[C@]5(C)[C@@H](C7=CC(=O)OC7)CC[C@]65O)C4)O[C@@H]3C)O[C@@H]2C)C[C@H](O)[C@@H]1O [Digoxin] | 0.236 ± 0.045
COc1cccc2c1C(=O)c1c(O)c3c(c(O)c1C2=O)C[C@@](O)(C(C)=O)C[C@@H]3O[C@H]1C[C@H](N)[C@H](O)[C@H](C)O1 [Daunorubicin hydrochloride] | 0.0519 ± 0.00092
O=C(CCNNC(=O)c1ccncc1)NCc1ccccc1 [Nialamide] | 0.249 ± 0.014
CC(=O)S[C@@H]1CC2=CC(=O)CC[C@]2(C)[C@H]2CC[C@@]3(C)[C@@H](CC[C@@]34CCC(=O)O4)[C@H]12 [Spironolactone] | 0.178 ± 0.018
